Results on six compounds are retold here after PubChem BioAssay (EPA / NIEHS).

Results filed as inconclusive are left out. The source made the active and inactive calls. Rule for the calls, unless noted: active = hit-call score of the fitted dose curve at least 0.9, where 1 is the maximum; inactive = score below 0.9.

Experiment [1] deals with human Vitamin D Receptor (VDR), VDR (gene 7421) (UniProt P11473). The experiment is described as follows: ATG_VDR_TRANS: Attagene TRANS-FACTORIAL HepG2 Assay for human Vitamin D Receptor (VDR) (AID 2283022; active = hit-call score of the fitted dose curve at least 0.9, where 1 is the maximum). In a few lines:
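RT-PCR/capillary electrophoresis read-out of reporter mRNA induction in transiently transfected HepG2; 24 h dosing; chimeric NR-Gal4 (TRANS format); gain-of-signal fit against DMSO baseline.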

Experiment [2] is described as follows: BSK_3C_SRB: Viability Assessment in the BioMAP Diversity Plus: 3C Assay (AID 2283023).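 Note: fitted both ways against DMSO so a hit may be signal rise or drop.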 Conditions: primary human endothelial cells (HUVEC). In a few lines: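 HUVEC, 24 h post-dose; 10% TCA fix, 0.1% SRB stain, A560 nm. Bidirectional curve fit vs DMSO negative control.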
Read-out in experiment [3]: Matrix Metallopeptidase 1 (MMP1), MMP1 (gene 4312)
The experiment is described as follows: BSK_BE3C_MMP1: BioMAP Diversity Plus: BE3C Assay for Matrix Metallopeptidase 1 (MMP1) Biomarker Activity (AID 2283024). Particulars: primary human bronchial epithelial cells; actives raise or lower the signal. In a few lines:
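ELISA measurement of MMP-1 after 24 h compound exposure of primary human bronchial epithelial cells. Changes in either direction fitted relative to DMSO; parallel SRB staining checked overt cytotoxicity.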

Experiment [4] in a line: BSK_3C_Vis: BioMAP Diversity Plus: 3C Assay for Morphology Visualization (AID 2283025).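 Note: fitted both ways so gain or loss versus DMSO counts.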 Particulars: primary human endothelial cells (HUVEC). The method, boiled down: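 Light-microscopy visualization of HUVEC cultures at 24 h post-treatment, with DMSO as baseline for bidirectional fitting.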
Read-out in experiment [5]: Pselectin, SELP (gene 6403)
The experiment is described as follows: BSK_4H_Pselectin: BioMAP Diversity Plus: 4H Assay for Pselectin Biomarker Activity (AID 2283026). Particulars: primary human endothelial cells (HUVEC); actives raise or lower the signal. The method, boiled down:
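ELISA of surface P-selectin on HUVEC, 24 h after dosing, with parallel SRB staining (0.1% after 10% TCA fixation, 560 nm) for overt cytotoxicity. Activity fitted in both directions relative to DMSO.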

The nature of experiment [6]: BSK_4H_SRB: Viability Assessment in the BioMAP Diversity Plus: 4H Assay (AID 2283027).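 Note: cells exposed to compound for 24 h before staining.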 Particulars: primary human endothelial cells (HUVEC). The method, boiled down:
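HUVEC, 24 h post-dose; 10% TCA fix, 0.1% SRB stain, A560 nm. Total protein = overt cytotoxicity, parallel to biomarker read. Bidirectional fit vs DMSO baseline.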

A short description of experiment [7]: BSK_BE3C_SRB: Viability Assessment in the BioMAP Diversity Plus: BE3C Assay (AID 2283028). Conditions: primary human bronchial epithelial cells. In a few lines:
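Primary human bronchial epithelium; chemical dosing, 24 h; 10% TCA fix, 0.1% SRB stain, A560; bidirectional fit vs DMSO baseline.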

Read-out in experiment [8]: Thrombomodulin, THBD (gene 7056)
The experiment is described as follows: BSK_3C_Thrombomodulin: BioMAP Diversity Plus: 3C Assay for Thrombomodulin Biomarker Activity (AID 2283029). Particulars: primary human endothelial cells (HUVEC); actives raise or lower the signal. In a few lines:
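ELISA measurement of thrombomodulin on HUVEC surface 24 h after chemical dosing; activity fitted in both directions relative to DMSO vehicle.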

Read-out in experiment [9]: Urokinase-type plasminogen activator receptor (uPAR), PLAUR (gene 5329)
The experiment is described as follows: BSK_4H_uPAR: BioMAP Diversity Plus: 4H Assay for Urokinase-type plasminogen activator receptor (uPAR) Biomarker Activity (AID 2283030). Conditions: primary human endothelial cells (HUVEC); actives raise or lower the signal. The method, boiled down: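 HUVEC, 24 h post-dose; uPAR by ELISA; bidirectional fit vs DMSO baseline.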

Read-out in experiment [10]: Vascular endothelial growth factor receptor 2 (Homo sapiens) (UniProt P35968)
In words: BSK_4H_VEGFRII: BioMAP Diversity Plus: 4H Assay for Vascular endothelial growth factor receptor 2 (VEGFR2) Biomarker Activity (AID 2283031). Conditions: primary human endothelial cells (HUVEC); actives raise or lower the signal. The method, boiled down: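 HUVEC (human primary), 4H system; 24 h post-dose; VEGFRII by ELISA; bidirectional curve fit vs DMSO baseline; gain or loss of signal scored.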

Read-out in experiment [11]: Human Leukocyte Antigen - DR isotype (HLADR), HLA-DRA (gene 3122)
In words: BSK_BE3C_HLADR: BioMAP Diversity Plus: BE3C Assay for Human Leukocyte Antigen - DR isotype (HLADR) Biomarker Activity (AID 2283032). Particulars: primary human bronchial epithelial cells; actives raise or lower the signal. The method, boiled down: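 Cell-surface HLA-DR ELISA readout at 24 h after dosing in the BE3C primary human lung bronchial epithelial system; gain or loss of signal against DMSO, with parallel sulforhodamine B staining of total protein for overt cytotoxicity.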

Read-out in experiment [12]: Vascular cell adhesion molecule 1 (VCAM1), VCAM1 (gene 7412)
In words: BSK_4H_VCAM1: BioMAP Diversity Plus: 4H Assay for Vascular cell adhesion molecule 1 (VCAM1) Biomarker Activity (AID 2283033).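 Note: cell-surface VCAM-1 protein measured by ELISA.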 Conditions: primary human endothelial cells (HUVEC); actives raise or lower the signal. The method, boiled down:
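VCAM-1 ELISA read 24 h after chemical dosing of HUVEC in the BioMAP 4H system, with gain or loss of signal fitted relative to DMSO. Parallel SRB staining (560 nm) checked overt cytotoxicity.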

Read-out in experiment [13]: Interferon-gamma inducible Protein 10 (IP10), CXCL10 (gene 3627)
In words: BSK_BE3C_IP10: BioMAP Diversity Plus: BE3C Assay for Interferon-gamma inducible Protein 10 (IP10) Biomarker Activity (AID 2283034). Particulars: primary human bronchial epithelial cells; actives raise or lower the signal. The method, boiled down: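 IP-10 quantified by ELISA in human primary bronchial epithelial cell cultures at 24 hours post-dosing. Gain or loss of signal fitted relative to DMSO; parallel SRB staining assessed overt cytotoxicity.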

Read-out in experiment [14]: Monokine induced gamma interferon (MIG), CXCL9 (gene 4283)
In words: BSK_BE3C_MIG: BioMAP Diversity Plus: BE3C Assay for Monokine induced gamma interferon (MIG) Biomarker Activity (AID 2283035). Particulars: primary human bronchial epithelial cells; actives raise or lower the signal. The method, boiled down: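 Dose cells (human primary bronchial epithelial), incubate 24 h, quantify MIG by ELISA, then fit concentration–response in both directions relative to DMSO control.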

Read-out in experiment [15]: Transforming growth factor beta 1 (TGFb1), TGFB1 (gene 7040)
In words: BSK_BE3C_TGFb1: BioMAP Diversity Plus: BE3C Assay for Transforming growth factor beta 1 (TGFb1) Biomarker Activity (AID 2283036;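 note: TGF-b1 protein level measured by ELISA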). Particulars: primary human bronchial epithelial cells; actives raise or lower the signal. The method, boiled down: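 ELISA readout of TGF-b1 from human lung bronchial epithelial primary cells, taken 24 h post-treatment. Gain or loss of signal fitted relative to DMSO baseline, with parallel SRB staining for overt cytotoxicity.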

Read-out in experiment [16]: Plasminogen activator inhibitor-1 (PAI1), SERPINE1 (gene 5054)
In words: BSK_BE3C_PAI1: BioMAP Diversity Plus: BE3C Assay for Plasminogen activator inhibitor-1 (PAI1) Biomarker Activity (AID 2283037). Particulars: primary human bronchial epithelial cells; actives raise or lower the signal. In a few lines: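 PAI-1 was measured by ELISA in human primary bronchial epithelial cultures 24 h after chemical dosing, with cytotoxicity checked by SRB total-protein staining in parallel cultures. Activity was fitted in both directions relative to DMSO.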

Read-out in experiment [17]: urokinase plasminogen activator (uPA), PLAU (gene 5328)
In words: BSK_BE3C_uPA: BioMAP Diversity Plus: BE3C Assay for urokinase plasminogen activator (uPA) Biomarker Activity (AID 2283038).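 Note: uPA protein level quantified by ELISA in cell cultures; uPA read one day after compound addition.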 Particulars: primary human bronchial epithelial cells; actives raise or lower the signal. In a few lines:
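ELISA read-out of uPA in human lung primary bronchial epithelial cultures, 24 h post-dosing. Gain or loss of signal fitted bidirectionally relative to DMSO baseline; cytotoxicity checked in parallel cultures via SRB total protein stain.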

Read-out in experiment [18]: Urokinase-type plasminogen activator receptor (uPAR), PLAUR (gene 5329)
The experiment is described as follows: BSK_BE3C_uPAR: BioMAP Diversity Plus: BE3C Assay for Urokinase-type plasminogen activator receptor (uPAR) Biomarker Activity (AID 2283039).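 Note: cells exposed to compound for one day before measurement.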 Conditions: primary human bronchial epithelial cells; actives raise or lower the signal. The method, boiled down:
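uPAR levels were measured by ELISA after 24 h compound treatment of primary human bronchial epithelial cells, fitted in both directions relative to DMSO. Parallel SRB staining served as the cytotoxicity read-out.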

Read-out in experiment [19]: Interleukin-6 (IL6), IL6 (gene 3569)
In words: BSK_CASM3C_IL6: BioMAP Diversity Plus: CASM3C Assay for Interleukin-6 (IL6) Biomarker Activity for (AID 2283040). Conditions: primary human coronary artery smooth muscle cells; actives raise or lower the signal.

Read-out in experiment [20]: Tissue plasminogen activator (tPA), PLAT (gene 5327)
In words: BSK_BE3C_tPA: BioMAP Diversity Plus: BE3C Assay for Tissue plasminogen activator (tPA) Biomarker Activity (AID 2283041).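 Note: tPA level quantified by ELISA one day after compound addition.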 Particulars: primary human bronchial epithelial cells; actives raise or lower the signal. In a few lines:
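tPA measured by ELISA 24 h after dosing human primary bronchial epithelial cells (BE3C system). Changes in either direction were fitted against DMSO. Parallel cultures were stained with SRB to flag overt cytotoxicity.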

Chain of human Vitamin D Receptor (VDR), VDR (gene 7421) (P11473 whole entry, looked up, the tested form may be a part): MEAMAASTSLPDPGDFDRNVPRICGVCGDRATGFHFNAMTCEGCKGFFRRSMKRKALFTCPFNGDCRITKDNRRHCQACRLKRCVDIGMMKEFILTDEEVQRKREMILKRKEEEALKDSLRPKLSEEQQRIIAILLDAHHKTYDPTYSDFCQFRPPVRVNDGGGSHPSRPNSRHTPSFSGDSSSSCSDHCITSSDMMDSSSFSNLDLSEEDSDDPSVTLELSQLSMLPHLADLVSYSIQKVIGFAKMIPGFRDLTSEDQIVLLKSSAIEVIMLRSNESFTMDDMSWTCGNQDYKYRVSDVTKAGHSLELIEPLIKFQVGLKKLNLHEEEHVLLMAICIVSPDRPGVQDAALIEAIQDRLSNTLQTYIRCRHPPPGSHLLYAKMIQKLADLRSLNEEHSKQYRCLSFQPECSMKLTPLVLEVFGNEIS

Take `Cc1ccc(S(=O)(=O)O)cc1C`: the compound was called inactive in experiment [1], in [2], in experiment [3], in [4], in [5] and in [6]. The outcome in [7], in [8], in [9], in experiment [10], in [11] and in experiment [12] was inactive. Moreover, the outcome in experiment [13], in experiment [14], in [15], in experiment [16], in experiment [17] and in [18] was inactive. Further, the outcome in experiment [19] was inactive.

For the compound `Nc1cccc(N)c1`, the compound was called inactive in [1], in [2], in experiment [3], in [4], in experiment [5] and in experiment [6]. For the same compound, the outcome in experiment [7], in experiment [8], in experiment [9], in experiment [10], in [11] and in [12] was inactive. The outcome in experiment [13], in experiment [14], in experiment [15], in [16], in experiment [17] and in [18] was inactive. In addition, in experiment [19], the outcome was inactive.

On to `C=CC(=C)CCC=C(C)C`, for which the call in [1], in experiment [2], in experiment [3], in experiment [4], in experiment [5] and in [6] was inactive. Moreover, the result in [7], in experiment [8], in experiment [9], in [10], in experiment [11] and in experiment [12] was inactive. In addition, the outcome in experiment [13], in [14], in [15], in [16], in [17] and in [18] was inactive. For the same compound, the result in [19] was inactive.

Broadly, the AC50 is the concentration giving half of the maximal activity seen. As for `O=C(O)c1cccc(N(Cc2cccnc2)c2ccc(OC(F)F)c(OC(F)F)c2)c1`, the compound was called inactive in experiment [1], in experiment [2], in [3], in [4], in [7] and in [8]. Further, the outcome in experiment [9], in experiment [10], in [11], in experiment [12], in experiment [14] and in experiment [15] was inactive. Further, the outcome in [17], in experiment [18], in [19] and in experiment [20] was inactive. Also, the results for the AC50 in experiment [5], in [13] and in experiment [16] were 2.44 µM (active), 32.8 µM (active) and 31.3 µM (active), respectively.

In the case of `CC[C@H]1OC(=O)[C@H](C)[C@@H](O[C@H]2C[C@@](C)(OC)[C@@H](O)[C@H](C)O2)[C@H](C)[C@@H](O[C@@H]2O[C@H](C)C[C@H](N(C)C)[C@H]2O)[C@](C)(O)C[C@@H](C)C(=O)[C@H](C)[C@@H](O)[C@]1(C)O`, the compound was classed as inactive in [1], in [2], in [3], in experiment [4], in [5] and in experiment [6]. The outcome in experiment [7], in experiment [8], in experiment [9], in [10], in experiment [11] and in experiment [12] was inactive. Besides, the result in experiment [13], in experiment [14], in experiment [15], in [16], in experiment [17] and in experiment [18] was inactive. Besides, in experiment [19], the result was inactive.

Take `CCNc1ccccc1`: the compound was called inactive in experiment [1], in [2], in experiment [3], in experiment [4], in experiment [6] and in experiment [7]. For the same compound, the outcome in experiment [8], in experiment [9], in experiment [10], in experiment [11], in experiment [12] and in experiment [13] was inactive. Besides, the result in [14], in [15], in experiment [16], in [17], in experiment [18] and in [19] was inactive.
